# Hits are enriched below; roughly 10% of the tested compounds scored in any of these assays.
# HPGD block: HPGD (human) dehydrogenase inhibition; Potency, µM, for inactives: at the top dose activity change, negative = inhibition, hits mostly inhibitors; P15428; purified HPGD, NADH fluorescence kinetic, PGE2 substrate; AID 894; actives 4.3% (n = 150,000); further: potency means the concentration at half of the fitted maximal effect
# Target sequence (P15428 whole entry, looked up): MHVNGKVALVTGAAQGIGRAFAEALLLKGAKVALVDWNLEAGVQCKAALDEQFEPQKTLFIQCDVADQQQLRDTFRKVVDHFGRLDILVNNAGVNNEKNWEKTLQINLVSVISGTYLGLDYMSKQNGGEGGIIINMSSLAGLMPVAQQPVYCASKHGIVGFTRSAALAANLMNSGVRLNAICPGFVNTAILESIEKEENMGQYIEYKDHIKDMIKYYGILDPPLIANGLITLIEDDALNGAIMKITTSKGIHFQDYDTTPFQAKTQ
#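 20 nM HPGD preincubated 15 min at room temperature with compound in 50 mM Tris-HCl pH 8, 0.01% Tween 20. Started with 1 mM NAD+ and 30 uM prostaglandin E2; NADH fluorescence (360/450 nm) read 5 times over 30-s intervals, last minus first.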
# PNC assembly inh: perinucleolar compartment assembly inhibition | actives 3.1% (n = 140,000) | activity change (PNC), negative = inhibition, % at 10 µM | AID 2417 | PC3M PTB-GFP, PNC prevalence imaging, 16 h; active compounds read low;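 active means readout at or below -70, meaning at least 70% loss of cells showing the perinucleolar compartment, a nuclear body marking cancer cells; inconclusive means readout between -30 and a set limit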;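 further: plate controls were DMSO wells for no effect and camptothecin positive control wells for full effect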
#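 Compounds are pinned in duplicate onto adhered PC3M cells stably expressing GFP-tagged PTB and incubated 16 h at 37 C. Cells are then fixed, nuclei stained with Hoechst, and PNC-positive cells counted.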
# Lamin A splicing: modulators of lamin A splicing. HeLa LMNA splicing GFP/RFP minigene ratio, 48 h. Potency, µM (highest dose often 46.1 µM), inactives show at the top dose ratio change, negative = inhibition, most hits filed as inhibitors. actives 0.01% (n = 200,000); active means well fitted inhibition curve with a large enough effect in the signal ratio, with a control signal flat, not every such curve was filed as active; inconclusive means small, poorly fitted or top-dose-only effect, or effect the other way, or a change in a side signal; the % refers to the signal ratio; further: potency means the concentration at half of the fitted maximal effect
#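 S3 HeLa cells stably expressing lamin A-EGFP splicing minigene plus DsRed2, 600 cells/well, 48 h compound exposure at 37C. Laser-scanning cytometry; analysed as GFP (500-530 nm)/RFP (575-640 nm) total intensity ratio; 0.5% DMSO vehicle.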
# ALDH1A1 block: blocks purified human ALDH1A1 activity; Purified ALDH1A1, NADH fluorescence, propionaldehyde substrate; Potency, µM (titrated, usually from 75.3 µM), inactives show top-dose activity, negative = inhibition, most hits filed as inhibitors; actives 7.3% (n = 220,000); AID 1030;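 further: potency means the concentration at half of the fitted maximal effect; plate controls were no enzyme wells and a reference inhibitor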
# KinaseGlo FLuc: Kinase-Glo luciferase inhibition (counter-screen). Potency, µM (doses to about 38.3 µM), inactives show top-dose activity change, negative = inhibition, most hits filed as inhibitors. actives 0.28% (n = 200,000). AID 1379. Kinase-Glo luciferase, ATP luminescence, 8 min. Q27757; active means well fitted inhibition curve with a large enough effect; inconclusive means small, poorly fitted or top-dose-only effect; further: potency means the concentration at half of the fitted maximal effect; nearly all actives have a fitted effect of over 60% in size
#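 Recombinant Kinase-Glo luciferase, 10 uM ATP (linear range), luciferin; imidazole pH 7.2 / KCl / MgCl2 / Tween / BSA buffer; 8 min RT; luminescence.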
# * = called active by the depositor; ? = inconclusive; . = no result given; [ ] = remark or other dose. Unless noted, the call rests on the fitted dose curve; in most records, active means well fitted inhibition curve with a large enough effect (not every such curve was filed as active); inconclusive means small, poorly fitted or top-dose-only effect, or another doubt; inactive means no such curve, though single readings can be large or run the other way. Unless noted, on the % scale 0 is the no-effect control and ±100 the full control effect.
SMILES,HPGD block,PNC assembly inh,Lamin A splicing,ALDH1A1 block,KinaseGlo FLuc
CC(C)n1c(N2CCN(C(=O)c3cccs3)CC2)nc2ccccc21,1%,?,-17%,?,-2%
O=C(COc1ccc(Cl)cc1)Nc1ccc2nc(SCC(=O)N3CCOCC3)sc2c1,.,.,-13%[46 µM],.,.
Cc1ccccc1CNC(=O)c1ccccc1,16µM*,?,-11%,?,0%
CCOc1ccc(NC(=O)Nc2ccc(NC(C)=O)cc2)cc1,.,.,.,13%,-1%
CCOC(=O)c1sc(N)c(C(=O)Nc2ccc(C)cc2C)c1C,4µM*,.,.,10µM*,-1%
COc1ccc(S(=O)(=O)N(C(C)=O)c2ccc3oc(=O)sc3c2)cc1,20µM*,4,?,?,-1%
O=C1C2C3C=CC(C4CC34)C2C(=O)N1/N=C/c1ccc(-c2ccc(F)cc2[N+](=O)[O-])o1 (centres undefined),20µM*,?,-22%,?,1%
NNS(=O)(=O)c1ccc(Cc2ncc(C(F)(F)F)cc2Cl)s1,-12%,?,-19%,3.2µM*,1%
CCC1=NNc2cccc3c(OC)ccc1c23,14µM*,30,8%,?,-21%
CCOC(=O)c1c(C)n(C)c2ccc(OC)c(NC(=O)c3cccs3)c12,-6%,?,5%,3%,-5%
O=C(CCN1C(=O)c2ccccc2S1(=O)=O)NCc1ccco1,-16%,-27,11%,-4%,1%
C/C(Cn1cnc([N+](=O)[O-])n1)=N/NC(=O)COc1ccccc1Cl,-6%,-4,-15%,14µM*,2%
Cc1ccc(C)c(CSc2nnc(-c3ccccn3)n2N)c1,16µM*,?,17%,10µM*,4%
CCc1cc(C(=O)NNC(=O)CCl)sc1C,.,.,.,?,-1%
O=C(O)/C=C/C(=O)Nc1ccc(SC(F)(F)C(F)(F)C(F)(F)F)cc1,.,.,?,28µM*,5%
CCN(CC)C(=O)c1sc(NC(=O)c2ccc3c(c2)OCO3)c(C#N)c1C,6.3µM*,?,-10%,?,-2%
C=CCn1c(SCC(=O)N2CCN(c3ccccc3)CC2)nnc1-c1ccco1,-5%,?,-10%,-8%,-1%
COc1ccc2nc3cc(Cl)ccc3c(Nc3ccc(O)c(CN4CCN(C)CC4)c3)c2c1,3%,.,.,5%[13.5 µM],-7%[7.66 µM]
S=C(Nc1ccccc1)N1N=CCC1c1ccccc1 (centres undefined),0%,38,0%,?,-5%
COCC(=O)N1CCC2(CC1)CN(c1cccc(-c3ccccc3)c1)C2,?,.,.,?,0%
CC(=O)Nc1sc(NC(=O)c2ccccc2)nc1-c1cccs1,-6%,-3,2%,5%,1%
CCOc1cc(/C=C2\CCC/C(=C\c3cc(Cl)c(O)c(OCC)c3)C2=O)cc(Cl)c1O,16µM*,28,290%,2.5µM*,-4%
COc1ccc(NC(=O)CSc2nnc(-c3nonc3NC(C)=O)n2C)cc1Cl,.,.,13%[46 µM],.,.
CN(C)CCOc1ncnc2c1oc1ccccc12,-1%,-112*,1%,10%,-2%
COC(=O)[C@@H]1CC[C@H](C)[C@@H](c2ccc(C)cc2)N1C(=O)c1ccc(/C=N\O[C@@H](C)c2cc(-c3c(C)cc(C)cc3C)no2)cc1,.,.,.,8%[13.5 µM],.
SMILES,HPGD block,PNC assembly inh,Lamin A splicing,ALDH1A1 block,KinaseGlo FLuc
O=C(O)c1c(Cl)c(Cl)c(Cl)c(Cl)c1C(=O)N1CCCC1,-1%,19,-1%,4%,-2%
Cc1ccc(S(=O)(=O)c2cnc(-c3ccccc3)nc2N2CCCCC2)cc1,.,.,.,13µM*,0%
CCN1CCc2c(sc(NC(=S)NC(=O)c3ccc(Cl)cc3)c2C(N)=O)C1,.,.,.,10µM*,.
CC(=O)N1CCN(CCN=CC2=C(O)CC(c3ccco3)CC2=O)CC1 (centres undefined),-17%,?,2%,5%,0%
CCNC(=O)c1ccccc1-c1nc(-c2ccccc2Cl)no1,?,7,9%,-5%,-4%
COc1cccc(CCc2nnc(CCC(=O)N3CCN(Cc4ccccn4)CC3)o2)c1,.,.,.,8.9µM*,.
Cc1cccc(C)c1NC(=O)c1cn(-c2ccccc2)nc1-c1ccccc1,-8%,-25,9%,11%,-3%
Cn1cccc1/C=C1\CCC/C(=C\c2cccn2C)C1=O,-1%,9,?,7.9µM*,-2%
CCOCC(=O)Nc1ccc(S(=O)(=O)NCCc2ccccc2)cc1,-5%,3,?,10µM*,0%
CSc1ccc(CCNc2ncnc3onc(-c4ccc(Cl)cc4)c23)cc1,.,.,-3%[46 µM],.,.
COc1ccc(NC(=O)CSC2=NCCN2)cc1,.,.,28%[9.22 µM],-9%,2%
CCC1CN(C(=O)Nc2cc(C)ccc2OC)c2cc(Cl)ccc2O1 (centres undefined),.,.,4%[46 µM],.,.
c1ccc2c(c1)OCC(c1nnc3sc(-c4cnccn4)nn13)O2 (centres undefined),25µM*,-22,13%,8.9µM*,-2%
Cc1oc2cc(O)ccc2c(=O)c1N1C(=O)c2ccccc2C1=O,.,38,4%,1%,.
Cc1cccc(CNc2ncncc2-c2cccc(C#N)c2)c1,-24%,.,6%,3%,-3%
CCS(=O)(=O)n1nc(-c2ccccc2)nc1NCc1ccco1,5%,-24,-5%,-13%,0%
O=c1c(-c2ccco2)[n+]([O-])c2ccccc2n1OCc1ccccc1[N+](=O)[O-],.,.,.,14µM*,0%
CCOC(=O)N1CC=C2C(C#N)=C(N)C(C#N)(C#N)[C@H](c3cccs3)C2C1 (some centres undefined),-12%,-100*,-10%,-6%,0%
Cc1cccc(-c2n[nH]c(=S)n2-c2ccccc2)c1[N+](=O)[O-],-29%,-1,?,-6%,0%
CCC1(C)Cc2c(sc3nn[nH]c(=O)c23)CO1 (centres undefined),?,19,6%,?,-3%
CCOC(=O)C1CCCN(S(=O)(=O)c2cc3c4c(c2)CC(=O)N4CCC3)C1 (centres undefined),.,.,-5%[46 µM],.,.
O=C(CSc1ccc(-c2ccco2)nn1)c1ccccc1,-19%,-10,-3%,8.9µM*,0%
Cc1cccc(NC(=O)CSc2nnc([C@@H]3CCCN3C(=O)OC(C)(C)C)o2)c1C,-8%,5,?,3.5µM*,13%
Cc1ccc(S(=O)(=O)NC(=O)Nc2cc(C)ccc2F)cc1,-4%,14,?,28µM*,3%
Cn1c(=O)c2c(nc(NCCNc3nc4c(c(=O)n(C)c(=O)n4C)n3C)n2C)n(C)c1=O,-2%,.,.,13%[13.5 µM],-5%[7.66 µM]
SMILES,HPGD block,PNC assembly inh,Lamin A splicing,ALDH1A1 block,KinaseGlo FLuc
O=C(c1ccc(-n2c(SCc3cccc(F)c3)nc3ccccc3c2=O)cc1)N1CCOCC1,-13%,-25,0%,0.32µM*,0%
COc1cc(C(=O)NCc2cccc3ccccc23)cc(Cl)c1OC,1%,41,3%,-15%,-1%
C/C(=N\NC(=O)C1(C)CC1(Br)Br)c1ccc(NC(=O)c2ccc(C)o2)cc1 (centres undefined),18µM*,-21,-18%,-3%,-2%
CCc1nc(SCC(=O)N2CCC(C)CC2)c2c(=O)n(C)c(=O)n(C)c2n1,-10%,-14,1%,11µM*,1%
S=c1[nH]nc(CNc2ccc(Cl)cc2)n1Cc1ccccc1,.,.,3%[46 µM],11%,0%
CC(=O)Oc1ccc2c(=O)c(N3C(=O)c4ccccc4C3=O)c(C)oc2c1,25µM*,-91*,-6%,-4%,-3%
